# Bioassay records deposited in PubChem BioAssay by The Scripps Research Institute Molecular Screening Center.
# In the library only some 3.5% were active in any assay of this set; here they are far more common.
# TEAD-YAP block = TEAD-YAP interaction inhibition | HEK-TIYL cells, TEAD-Gal4/YAP UAS-luciferase luminescence | inhibition, % at 9.12 µM | 640,000 tested, 1.4% active; in the data active = inhibition above about 32%;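 also: 0% = median of test compound wells and 100% = reference inhibitor wells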
# MITF primary = blocks human microphthalmia-associated transcription factor | AlphaScreen MITF homodimerization, bead proximity signal | 650,000 tested, 0.91% active | inhibition, % at 2.6 µM | O75030; in the data active = inhibition above about 50%;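 also: 0% = vehicle wells with protein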
# GPR151 ag = activates the human receptor GPR151 | Q8TDV0 | PathHunter beta-arrestin GPR151 cells, luminescence | activation, % at 11.2 µM | 650,000 tested, 1% active; in the data active = activation above about 4.9%;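 also: 0% = median of compound wells and 100% = cells with positive control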
# FBW7 activator = activators of human E3 ligase FBW7. AlphaScreen FBW7–phospho-cyclin E peptide binding, activator screen. normalized activity (activation), % at 26.1 µM. 650,000 tested, 0.13% active; in the data active = normalized activity above about 1.9%;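 also: purified mutant Fbw7 with reduced substrate affinity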
# MITF confirm = human MITF inhibition, confirmation | shares compounds with MITF primary | AlphaScreen MITF homodimerization, biotin/His-MITF beads | inhibition, % at 2.6 µM | 4,700 tested, 16% active;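 active = inhibition above a cutoff derived from the DMSO control wells, cut at about 28% in these data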;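 also: 0% = MITF dimer wells with DMSO only; inhibitors lower the bead chemiluminescence by keeping MITF from dimerizing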
# AS interf ctr = optically interferes with AlphaScreen signal; shares compounds with MITF primary; LysRS AlphaScreen counterscreen, signal interference, triplicate; inhibition, % at 2.6 µM; 4,700 tested, 7.6% active;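 active = inhibition above a cutoff derived from the DMSO control wells, cut at about 30% in these data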
# The depositor's hits bear a star; · = no result given.
SMILES,TEAD-YAP block,MITF primary,GPR151 ag,FBW7 activator,MITF confirm,AS interf ctr
Fc1cccc(CN2CCN(Cc3cccnc3)CC2)c1,-1.0,84.7*,1.3,0.1,10.1,15.7
Cc1sc2nc(C3CC3)nc(SCC(=O)NNC(=O)c3ccco3)c2c1C,7.6,10.8,0.2,0.3,·,·
O=C(O)c1c[nH]c2c(ccc3cccnc32)c1=O,·,121.2*,-0.7,·,98.0*,100.5*
CCN(CC)CCCNCc1ccc(Cl)cc1,-9.3,51.2*,-0.3,0.1,-4.5,0.3
CNC(=O)c1nnc(-c2ccccc2)o1,-6.3,78.0*,-1.0,0.0,-3.6,-10.3
Cc1ccc(NC(=O)c2ccc(OCC(=O)Nc3ccccc3)cc2)cc1,-15.5,0.4,-0.8,0.1,·,·
O=C(NC1(C(F)(F)F)NC(=O)N(c2cccc(Cl)c2)C1=O)c1ccccc1 (centres undefined),8.1,4.1,-0.2,0.7,·,·
CC(/C=N\NC(=O)c1cncc(Br)c1)=C\c1ccccc1,1.9,14.5,0.2,0.1,·,·
c1ccc(C2C3=C(CCCC3)SC3=C2CCCC3)cc1,7.0,69.6*,0.4,-0.2,-1.4,-7.0
CC1CN(CC(=O)N(C)CC2CCCCO2)Cc2cc(Cl)ccc2O1 (centres undefined),4.5,55.4*,2.1,0.0,-4.2,-1.0
N#Cc1ccccc1NC(=O)c1cc2c(s1)-c1ccccc1OC2,-11.2,9.0,-0.3,0.5,·,·
CCn1c(SCc2nc3ccccc3[nH]2)nnc1-c1ccccc1,-8.9,10.4,-1.4,0.7,·,·
COc1cc(CN2CCN(C3CCCCC3)CC2)cc(OC)c1O,-8.0,65.3*,-0.5,-0.1,8.2,28.6
CCCc1ccc(C(=O)Oc2ccc(-c3ccc(CCC)cn3)cc2)cc1,22.7,12.3,-1.5,0.2,·,·
Clc1cc(Br)ccc1OCCCCn1ccnc1,-8.3,74.2*,0.0,0.1,2.3,6.0
Cc1cc2c(c(=O)n1Cc1ccco1)C(c1ccc3c(c1)OCO3)C(C#N)=C(N)O2 (centres undefined),16.6,6.4,-0.8,0.3,·,·
CN1CCN(C2CCN(C(=O)c3ccc(F)cc3)CC2)CC1,-5.0,57.5*,0.1,0.1,0.5,0.3
CC1=NN(c2ccc3cccc(O)c3n2)C(=O)C1,6.5,90.3*,2.0,-0.1,115.0*,100.6*
COc1ccc(CN2CCN(Cc3cc(OC)c(OC)cc3[N+](=O)[O-])CC2)c(OC)c1,1.6,80.0*,0.1,-0.1,9.8,11.6
Fc1cccc(CN2CCN(C3CCCCC3)CC2)c1,9.5,72.3*,-0.2,0.0,6.7,11.5
CCOc1ccccc1Nc1nnc(SCc2nc3ccccc3c(=O)[nH]2)s1,-9.4,4.4,-0.9,-0.1,·,·
COc1ccc(N2CC(NC(=O)NCc3ccccc3Cl)CC2=O)cc1OC (centres undefined),7.3,12.7,1.4,0.0,·,·
C=C(C)CS(=O)(=O)c1ccccc1,-11.7,13.3,-0.4,0.1,·,·
COc1ccccc1N1CCN(C(=O)c2ccc3c(c2)C(=O)N(c2ccccn2)C3=O)CC1,1.3,67.7*,-1.0,0.3,-6.7,-4.4
N#C/C(=C\C=C\c1ccco1)C(N)=S,-0.2,65.4*,-1.3,-0.6,60.0*,86.6*
SMILES,TEAD-YAP block,MITF primary,GPR151 ag,FBW7 activator,MITF confirm,AS interf ctr
Cc1cc(SCC(=O)Nc2cccc(F)c2)ncn1,6.6,7.3,-0.7,0.2,·,·
CCOC(=O)C1CCN(C(=O)c2ccc(N3CC4CC(C3)c3cccc(=O)n3C4)c(NC(=O)c3ccc(C(C)(C)C)cc3)c2)CC1 (centres undefined),2.9,67.2*,-2.6,0.0,8.0,18.7
CC1CCN(C2CC(=O)N(c3ccc(F)cc3)C2=O)CC1 (centres undefined),3.1,0.2,0.9,-0.1,·,·
Cc1[nH][nH]c(=O)c1C(c1ccco1)c1c(C)[nH][nH]c1=O,-7.7,6.8,1.3,-0.6,·,·
CCOC(=O)c1ccc(-n2c(=S)sc3c2nc(SCC(=O)NCc2ccccc2)n2c4ccccc4nc32)cc1,6.6,59.9*,-0.4,0.0,-3.5,-7.8
CCOC(=O)c1c(-c2ccc(OC)c(OC)c2)csc1NC(=O)CN1CCCC1,4.9,-11.7,0.7,0.2,·,·
COc1ccc(OC)c(CN2CCN(Cc3ccccc3[N+](=O)[O-])CC2)c1,4.7,76.8*,-0.2,-0.8,7.3,16.4
N#C/C(=C/Nc1ccccc1F)c1nc(-c2ccc([N+](=O)[O-])cc2)cs1,-1.1,67.5*,1.7,0.1,0.3,2.9
CCOC(=O)/C(C(N)=O)=C(O)/C(=C/C(=O)c1ccccc1)Nc1ccc(C)cc1,18.0,1.2,1.7,0.0,·,·
CS(=O)(=O)N1CCN=C1SCc1ccccc1F,-10.5,52.4*,1.4,-0.3,13.7,8.2
